Our source for the outcome and AC50 values is PubChem BioAssay (EPA / NIEHS).

SMILES strings stand for the structures. The source made the active and inactive calls. The calls were made as follows: active = hit-call score of the fitted dose curve at least 0.9, where 1 is the maximum; inactive = score below 0.9.

A short description of experiment [1]: ATG_CRE_CIS: Attagene CIS-FACTORIAL HepG2 Assay for human cAMP Responsive Element (CRE) binding protein 3 (AID 2282926). As to conditions: HepG2 CRE cis-reporter, Attagene multiplexed mRNA; actives raise or lower the signal. Summed up:
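Human liver HepG2, transient MRTU transfection, 24 h compound exposure. Total RNA → oligo(dT) RT → PCR → 6-FAM primer extension → HpaI cut → CE. Activity called both directions vs DMSO.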

The target of experiment [2] is CCAAT/enhancer-binding protein beta (Homo sapiens) (UniProt P17676). As to the kind of experiment: ATG_C_EBP_CIS: Attagene CIS-FACTORIAL HepG2 Assay for human CCAAT/Enhancer Binding Protein (C/EBP) beta (AID 2282927). As to conditions: HepG2 Attagene cis-factorial transcription factor reporter; actives raise or lower the signal. Summed up: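 Endogenous C/EBPb-driven reporter transcripts measured in transfected human HepG2 cells at 24 h via RT-PCR and capillary electrophoresis of labelled fragments. Activity fitted in both directions relative to DMSO baseline.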

Experiment [3] in a line: ATG_DR4_LXR_CIS: Attagene CIS-FACTORIAL HepG2 Assay for human Liver X Receptor (LXR), DR4 submotif (AID 2282929). As to conditions: HepG2 Attagene DR4 cis-reporter, mRNA transcription; actives raise or lower the signal. The gist of the method:
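Measures endogenous transcription factor activity via a DR4-driven reporter transcript in human HepG2 cells. Compounds incubated 24 h; mRNA quantified by RT-PCR and capillary electrophoresis, analysed as gain or loss of signal versus DMSO.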

A short description of experiment [4]: ATG_AP_2_CIS: Attagene CIS-FACTORIAL HepG2 Assay for human Activator Protein 2 (AP-2) (AID 2282932). As to conditions: HepG2 AP-2 cis-reporter, Attagene transcription factor profiling; actives raise or lower the signal. The gist of the method: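 HepG2, transient MRTU transfection, cis-regulated reporters; 24 h compound exposure; RNA isolated, RT-PCR, 6-FAM labelling, HpaI digest, CE fluorescence. DMSO = negative control/baseline, bidirectional fit.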

Experiment [5] is described as follows: ATG_BRE_CIS: Attagene CIS-FACTORIAL HepG2 Assay for human Bone Morphogenetic Protein (BMP) Response Element (BRE) (AID 2282933). As to conditions: HepG2 BMP response element reporter, Attagene transcription factor profiling; actives raise or lower the signal. The gist of the method:
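Read-out: reporter mRNA induction quantified by RT-PCR and capillary electrophoresis after 24 h chemical exposure of transfected HepG2 cells. Endogenous factor activity on the BMP response element; gain or loss fitted against DMSO baseline.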

In experiment [6] the target is Transcription factor E2F1 (Homo sapiens) (UniProt Q01094). As to the kind of experiment: ATG_E2F_CIS: Attagene CIS-FACTORIAL HepG2 Assay for human E2F Transcription Factor 1 (AID 2282935). The following applies: HepG2 Attagene cis-reporter, E2F reporter RNA transcripts; actives raise or lower the signal. The gist of the method:
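Cis-element reporter mRNA induction in transiently transfected HepG2, 24 h exposure. Activity fitted in both directions relative to DMSO negative control.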

A short description of experiment [7]: ATG_EGR_CIS: Attagene CIS-FACTORIAL HepG2 Assay for human Early Growth Response 1 (EGR1) (AID 2282938). As to conditions: HepG2 Attagene CIS-FACTORIAL EGR reporter mRNA; actives raise or lower the signal. The gist of the method:
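Cell-based multiplex transcription assay: HepG2 carrying transfected cis-element reporter units, 24 h chemical treatment. Fluorescence from capillary electrophoresis of RT-PCR products gives mRNA levels; fitting is bidirectional relative to DMSO.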

Experiment [8] can be described thus: ATG_M_19_CIS: Attagene CIS-FACTORIAL HepG2 Assay for M19 Transcription Factor (Internal Marker) (AID 2282939). As to conditions: HepG2 Attagene CIS-FACTORIAL M19 internal marker reporter; actives raise or lower the signal. Summed up:
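Readout: fluorescent reporter-transcript fragments by capillary electrophoresis after RT-PCR. Human HepG2 liver cells carried transfected MRTU constructs reporting endogenous transcription-factor activity; exposure 24 h. Gain or loss of signal fitted relative to DMSO.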

Experiment [9] can be described thus: ATG_Ets_CIS: Attagene CIS-FACTORIAL HepG2 Assay for human Erythroblast Transformation Specific (ETS) (AID 2282941). The following applies: HepG2 ETS cis-reporter transcription, actives raise or lower the signal. Summed up:
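Human HepG2 hepatoma cells were transiently transfected with promoter-driven reporter constructs and treated for 24 hours. Reporter transcripts were quantified by RT-PCR with fluorescent primer extension; bidirectional curve fitting used DMSO as reference.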

Experiment [10] has as its target Hepatocyte nuclear factor 3-beta (Homo sapiens) (UniProt Q9Y261). As to the kind of experiment: ATG_FoxA2_CIS: Attagene CIS-FACTORIAL HepG2 Assay for human Forkhead box A2 (FOXA2) (AID 2282942). As to conditions: HepG2 cis-reporter transcription factor activity, 24 h; actives raise or lower the signal. The gist of the method:
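In transiently transfected human HepG2 cells, promoter-driven reporter mRNA levels after 24 h chemical exposure are determined via RT-PCR with capillary electrophoresis. DMSO serves as baseline for bidirectional fitting.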

Experiment [11] is described as follows: ATG_FoxO_CIS: Attagene CIS-FACTORIAL HepG2 Assay for human Forkhead box O (FoxO) (AID 2282943). The following applies: HepG2 Attagene cis-reporter, FoxO element, mRNA; actives raise or lower the signal. Summed up:
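Endogenous transcription factor activity read from multiplexed cis-promoter reporter transcripts in transiently transfected HepG2, 24 h after dosing. Reporter RNA measured via RT-PCR plus capillary electrophoresis of FAM-labeled products; gain or loss relative to DMSO.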

Experiment [12] can be described thus: ATG_GATA_CIS: Attagene CIS-FACTORIAL HepG2 Assay for human GATA Binding Protein (AID 2282944). As to conditions: HepG2 GATA cis-element reporter, Attagene multiplex mRNA; actives raise or lower the signal. Summed up:
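Read-out: fluorescent reporter mRNA fragments resolved by capillary electrophoresis after RT-PCR. Human liver HepG2 cells carried transiently transfected cis-regulated reporter constructs; chemicals incubated 24 h; gain or loss of signal fitted relative to DMSO.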

Experiment [13] is described as follows: ATG_GLI_CIS: Attagene CIS-FACTORIAL HepG2 Assay for human Zinc Finger Protein GLI1 (AID 2282945). As to conditions: HepG2, Attagene cis-factorial reporter mRNA, GLI element; actives raise or lower the signal. The gist of the method: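 Bidirectional curve fits relative to DMSO, using reporter mRNA levels from RT-PCR plus capillary electrophoresis. Cells were HepG2 transiently carrying cis-regulated reporter constructs, harvested 24 h after dosing.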

Experiment [14] can be described thus: ATG_M_06_CIS: Attagene CIS-FACTORIAL HepG2 Assay for M06 Transcription Factor (Internal Marker) (AID 2282950). As to conditions: HepG2 Attagene CIS-FACTORIAL M06 internal marker reporter; actives raise or lower the signal. The gist of the method:
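Terse: HepG2, transient MRTU transfection (FuGene 6), 24 h dosing; total RNA, oligo(dT) RT, PCR, FAM label, HpaI cut, capillary electrophoresis; bidirectional fit vs DMSO baseline; background-control endpoint.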

A short description of experiment [15]: ATG_MRE_CIS: Attagene CIS-FACTORIAL HepG2 Assay for human Metal Responsive Element (MRE) (AID 2282954). As to conditions: HepG2 MRE cis-reporter transcription, Attagene multiplex; actives raise or lower the signal. Summed up: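 Transient MRTU transfection of HepG2 (FuGene 6); 24 h dosing; total RNA → oligo(dT) RT, PCR, 6-FAM primer extension, HpaI cut, CE. Bidirectional fit vs DMSO.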

Experiment [16] concerns the target Paired box protein Pax-6 (Homo sapiens) (UniProt P26367). Description: ATG_Pax6_CIS: Attagene CIS-FACTORIAL HepG2 Assay for human Paired Box 6 (PAX6) (AID 2282956). As to conditions: HepG2 CIS-FACTORIAL PAX6 reporter transcription, RNA readout; actives raise or lower the signal. Summed up: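 Multiplexed cis-reporter HepG2 system; 24 h treatment; reporter mRNA read by RT-PCR/CE fluorescence; bidirectional fit vs DMSO.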

Experiment [17] in a line: ATG_PXRE_CIS: Attagene CIS-FACTORIAL HepG2 Assay for human Pregnane X Receptor Element (PXRE) (AID 2282957). As to conditions: HepG2 Attagene CIS-FACTORIAL PXRE reporter, mRNA; actives raise or lower the signal. The gist of the method: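 Transfect HepG2 with MRTUs (cis promoter elements); dose chemical, incubate 24 h; isolate RNA, RT with oligo(dT), PCR, 6-FAM label, HpaI cut, CE. Gain/loss fit vs DMSO.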

Experiment [18] is described as follows: ATG_Sox_CIS: Attagene CIS-FACTORIAL HepG2 Assay for human SRY-box transcription factor (SOX) (AID 2282960). The following applies: HepG2 Attagene cis-factorial SOX reporter, mRNA; actives raise or lower the signal. The gist of the method:
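After 24 h of chemical treatment, transfected HepG2 reporter cells are lysed for total RNA. Transcript levels come from RT-PCR with labelled primer extension and capillary electrophoresis, analysed bidirectionally versus DMSO.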

The target of experiment [19] is Transcription factor Sp1 (Homo sapiens) (UniProt P08047). Description: ATG_Sp1_CIS: Attagene CIS-FACTORIAL HepG2 Assay for human Specificity Protein 1 (Sp1) (AID 2282961). As to conditions: HepG2 Sp1 cis-reporter transcription, actives raise or lower the signal. The gist of the method: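 Sp1-driven reporter mRNA, read as capillary electrophoresis fluorescence after RT-PCR, in transiently transfected HepG2 cells dosed for 24 h; signal change in either direction relative to DMSO.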

Experiment [20] can be described thus: ATG_SREBP_CIS: Attagene CIS-FACTORIAL HepG2 Assay for human Sterol Regulatory Element Binding (SREBP) (AID 2282962). The following applies: HepG2 Attagene cis-factorial SREBP reporter, mRNA; actives raise or lower the signal. The gist of the method:
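mRNA induction of transfected cis-promoter reporters in HepG2 cells, 24 h post-dose. Detection: RT-PCR with 6-FAM-labelled products, HpaI digest, capillary electrophoresis. DMSO served as negative control and baseline.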

Chain of Transcription factor E2F1 (Homo sapiens) (Q01094 whole entry, looked up): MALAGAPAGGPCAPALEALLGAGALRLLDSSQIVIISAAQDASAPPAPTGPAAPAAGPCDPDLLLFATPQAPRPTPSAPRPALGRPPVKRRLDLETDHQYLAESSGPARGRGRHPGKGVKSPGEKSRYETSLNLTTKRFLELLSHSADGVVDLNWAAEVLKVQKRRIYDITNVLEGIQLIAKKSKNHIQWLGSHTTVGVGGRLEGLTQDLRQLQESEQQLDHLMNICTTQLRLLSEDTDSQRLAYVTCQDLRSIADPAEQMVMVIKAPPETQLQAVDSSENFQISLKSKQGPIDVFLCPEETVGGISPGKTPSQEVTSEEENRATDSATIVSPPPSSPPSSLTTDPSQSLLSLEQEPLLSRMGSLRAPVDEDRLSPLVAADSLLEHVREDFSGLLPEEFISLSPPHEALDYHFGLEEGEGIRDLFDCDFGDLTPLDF
Chain of Hepatocyte nuclear factor 3-beta (Homo sapiens) (Q9Y261 whole entry, looked up): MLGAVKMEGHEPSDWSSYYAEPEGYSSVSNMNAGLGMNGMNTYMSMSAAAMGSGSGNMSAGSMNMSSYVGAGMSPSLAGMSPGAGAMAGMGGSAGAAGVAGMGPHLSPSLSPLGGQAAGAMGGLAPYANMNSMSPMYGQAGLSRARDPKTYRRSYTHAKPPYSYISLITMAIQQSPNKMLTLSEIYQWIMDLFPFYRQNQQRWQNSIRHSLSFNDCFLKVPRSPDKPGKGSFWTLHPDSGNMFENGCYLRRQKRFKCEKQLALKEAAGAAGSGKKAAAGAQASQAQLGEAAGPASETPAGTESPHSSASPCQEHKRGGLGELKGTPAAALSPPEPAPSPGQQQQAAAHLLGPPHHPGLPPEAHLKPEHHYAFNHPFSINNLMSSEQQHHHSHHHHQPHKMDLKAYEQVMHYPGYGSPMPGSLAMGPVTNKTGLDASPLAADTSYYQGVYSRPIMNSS
Chain of CCAAT/enhancer-binding protein beta (Homo sapiens) (P17676 whole entry, looked up, the tested form may be a part): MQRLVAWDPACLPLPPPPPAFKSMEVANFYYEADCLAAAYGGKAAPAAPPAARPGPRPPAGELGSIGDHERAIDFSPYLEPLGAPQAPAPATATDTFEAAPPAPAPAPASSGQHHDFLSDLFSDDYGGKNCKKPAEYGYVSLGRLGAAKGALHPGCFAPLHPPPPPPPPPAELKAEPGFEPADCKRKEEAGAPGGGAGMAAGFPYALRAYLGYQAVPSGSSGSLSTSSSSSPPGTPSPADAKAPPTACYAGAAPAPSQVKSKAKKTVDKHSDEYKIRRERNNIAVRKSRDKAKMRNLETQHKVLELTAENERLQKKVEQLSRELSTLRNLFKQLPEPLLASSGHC
Chain of Transcription factor Sp1 (Homo sapiens) (P08047 whole entry, looked up): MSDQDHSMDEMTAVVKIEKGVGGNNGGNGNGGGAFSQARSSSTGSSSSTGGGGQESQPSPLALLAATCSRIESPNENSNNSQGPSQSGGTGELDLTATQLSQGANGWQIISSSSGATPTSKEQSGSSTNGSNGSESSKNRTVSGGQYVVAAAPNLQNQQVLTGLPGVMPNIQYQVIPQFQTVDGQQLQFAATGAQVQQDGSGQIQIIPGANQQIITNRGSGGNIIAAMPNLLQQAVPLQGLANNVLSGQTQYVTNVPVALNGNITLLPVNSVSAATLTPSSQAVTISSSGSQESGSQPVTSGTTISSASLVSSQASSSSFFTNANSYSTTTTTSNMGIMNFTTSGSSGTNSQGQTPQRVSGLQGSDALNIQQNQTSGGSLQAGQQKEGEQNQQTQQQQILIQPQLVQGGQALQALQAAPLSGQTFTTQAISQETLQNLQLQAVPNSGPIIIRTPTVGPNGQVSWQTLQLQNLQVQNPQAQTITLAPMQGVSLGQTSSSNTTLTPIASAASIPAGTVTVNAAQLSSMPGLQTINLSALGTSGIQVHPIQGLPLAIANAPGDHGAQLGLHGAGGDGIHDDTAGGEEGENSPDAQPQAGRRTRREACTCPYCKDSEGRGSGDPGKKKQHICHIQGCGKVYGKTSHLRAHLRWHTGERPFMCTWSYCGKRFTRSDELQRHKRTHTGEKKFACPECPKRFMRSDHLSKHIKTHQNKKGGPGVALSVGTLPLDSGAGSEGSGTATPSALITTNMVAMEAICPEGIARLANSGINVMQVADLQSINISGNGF
Chain of Paired box protein Pax-6 (Homo sapiens) (P26367 whole entry, looked up): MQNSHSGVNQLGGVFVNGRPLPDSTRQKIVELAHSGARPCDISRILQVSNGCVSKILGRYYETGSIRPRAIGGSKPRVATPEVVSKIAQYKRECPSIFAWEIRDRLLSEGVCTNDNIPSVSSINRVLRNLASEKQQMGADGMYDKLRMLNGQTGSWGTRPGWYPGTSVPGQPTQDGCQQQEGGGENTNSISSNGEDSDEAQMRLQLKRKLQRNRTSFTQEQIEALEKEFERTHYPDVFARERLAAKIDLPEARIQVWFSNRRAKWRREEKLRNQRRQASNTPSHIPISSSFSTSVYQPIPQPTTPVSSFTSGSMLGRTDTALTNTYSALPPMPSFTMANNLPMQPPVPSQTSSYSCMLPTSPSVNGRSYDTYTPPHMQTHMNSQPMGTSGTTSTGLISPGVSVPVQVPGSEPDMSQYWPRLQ

`c1ccc(P(c2ccccc2)c2ccccc2)cc1`: the outcome in experiment [1], in experiment [2], in [4], in experiment [5], in experiment [6] and in experiment [7] was inactive. Moreover, the molecule was classed as inactive in [8], in experiment [9], in [10], in [11], in experiment [12] and in [13]. The molecule was called inactive in [14], in experiment [15], in [16], in experiment [18], in experiment [19] and in experiment [20]. In addition, the AC50 – broadly, the concentration giving half of the maximal activity seen – in experiment [3] was 31.5 µM (active); in experiment [17], 4.59 µM (active).
On to `CC(C)CCCCCCCOC(=O)c1ccccc1C(=O)OCCCCCCCC(C)C`, for which the result in experiment [1], in [2], in [3], in [4], in experiment [5] and in experiment [6] was inactive. The outcome in [7], in experiment [8], in experiment [9], in experiment [10], in experiment [11] and in experiment [12] was inactive. In addition, the molecule was called inactive in experiment [13], in [14], in [15], in [16], in experiment [18] and in experiment [19]. Moreover, the molecule was classed as inactive in [20]. Also, the concentration at half-maximal activity (AC50) in experiment [17] is 1.19 µM (active).
Turning to `CCCC=NO`, the molecule was classed as inactive in experiment [1], in experiment [2], in [3], in [4], in [5] and in [6]. Also, the result in experiment [7], in experiment [8], in experiment [9], in [10], in experiment [11] and in experiment [12] was inactive. The outcome in experiment [13], in experiment [14], in [15], in [16], in experiment [17] and in experiment [18] was inactive. Besides, the molecule was classed as inactive in [19] and in [20].
